The target in assay [1] is 6-phosphogluconate dehydrogenase, decarboxylating (Homo sapiens) (UniProt P52209). Briefly: 6PGD enzyme inhibitors, primary screen, biochemical, human, recombinant enzyme, NADPH absorbance (AID 1159550). To be noted: recombinant 6PGD, NADPH absorbance 341 nm; at 10 µM; stronger effect = higher value.
Assay [2] in a line: hESC survival regulators, cell-based (AID 493140; call rule not given here;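 also: cells exposed to compounds for four days before counting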). To be noted: human embryonic stem cell survival screen; stronger effect = higher value.
Assay [3] can be described thus: liver-stage malaria parasite growth inhibition, primary screen, cell-based, HepG2, luciferase luminescence, HepG2 viability (AID 624349; in the data active = parasite load remaining mostly below about 12%, no sharp cut-off; inactive = mostly above about 10%;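 also: 100% = mean of DMSO negative control wells on the same plate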). To be noted: P. berghei liver stage in HepG2, luciferase luminescence, concentration not given here; parasite load remaining: stronger effect = lower value; viability: measured here: HepG2 viability without parasites.
Assay [4] is described as follows: stimulators of nuclear beta-catenin in C2C12, primary screen, imaging, WNT3A-conditioned medium, mouse C2C12, NPC library (AID 1117326; in the data active = nuclear beta-catenin stimulation mostly above about 4.2%, no sharp cut-off; inactive = mostly below about 10%). The settings on record: stronger effect = higher value.
The nature of assay [5]: growth inhibition of GSK3B-pretreated HCT116 cells – cell-based, CellTiter-Glo, 0.2 to 20 µM (AID 1117336;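 active = compounds lowering colon cancer cell viability after pretreatment blocking the GSK3B kinase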). The settings on record: HCT116 viability after GSK3B inhibitor, at 20 µM, stronger effect = higher value. Background: Cellular ATP, detected with luciferase, serves as a proxy for viable cell number.
The nature of assay [6]: HCT116 colon cancer cell growth inhibition, primary screen, CellTiter-Glo luminescence, NPC library (AID 1117342;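 active = compounds that lower survival of HCT116 colon cancer cells in the luminescence readout, no numeric limit stated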). The settings on record: at 20 µM (top of the series).
A short description of assay [7]: CellTiter-Glo luminescent readout of SW480 viability loss, NPC library primary (AID 1117343;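 active = compounds that lower viability of the colon cancer cells in the luminescence readout, with no numeric limit stated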). To be noted: CellTiter-Glo luminescence; at 20 µM (top of the series).
The nature of assay [8]: decreased DLD-1 cellular survival, CellTiter-Glo luminescent readout, NPC compound collection, primary HTS (AID 1117346;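 active = compounds that lower survival of DLD-1 colon cancer cells in the luminescence readout, no cutoff given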). The settings on record: DLD-1 viability, CellTiter-Glo luminescence; at 20 µM (top of the series).
Assay [9] has as its system Aerobactin synthetase IucA (Klebsiella pneumoniae, hypervirulent). The experiment in a line: IucA enzyme inhibition, biochemical, LOPAC library, absorbance readout (AID 1346212; call rule not given here;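 also: 100% = no compound wells and 0% = no enzyme wells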). To be noted: IucA enzyme assay, absorbance (OD) readout; stronger effect = lower value;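 tested at 8 µM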.
Assay [10] can be described thus: sensitizers of A549 cells to miR-34 induction, primary screen, imaging, A549 dox-inducible miR-34, nuclei and caspase counts (AID 1347080;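 active = compounds whose cell count with miR-34 switched on is under 0.7 times the count with it off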). The settings on record: A549 miR-34 inducible, Hoechst nuclei count, 48 h.
The nature of assay [11]: survival rescue of mitochondrial mutant cells in low glucose, primary screen, MELAS cybrids, Rieske KO mouse fibroblasts, CellTiter-Glo (AID 1508586;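 active = mean z-score across replicates of 1.96 or higher in either the MELAS or the Rieske mutant cell line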;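 also: z relative to plate mean and SD of compound and empty wells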).
Assay [12] has as its target NAD(+) hydrolase SARM1 (Homo sapiens) (UniProt Q6SZW1). The experiment in a line: SARM1 TIR NADase inhibitors, cell lysate, NAD-Glo luminescence (AID 1508614;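 active = compound whose remaining NAD level is above about 45 nM, limit read from the data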;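 also: higher remaining NAD means stronger inhibition of SARM1 NADase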). To be noted: SAM-TIR HEK293T lysate NADase, at 1 µM, stronger effect = higher value.
Assay [13] concerns the target Mitogen-activated protein kinase 7 (Homo sapiens) (UniProt Q13164). The experiment in a line: ERK5 transactivation activators in reporter cells, primary screen, cell-based, HTS (AID 1508626;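 active = luciferase signal above three times the same-plate solvent-only control wells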;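 also: luciferase driven by Gal4-ERK5 fusion binding five Gal4 sites before minimal TATA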). The settings on record: HeLa Gal4-ERK5 transactivation, 18 h, at 5 µM, stronger effect = higher value.
Assay [14] can be described thus: viability rescue of complex I mutant cybrids, primary screen, cell-based, galactose medium, ATP luminescence (AID 1645843;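 active = z-score of at least 1.8 in each of two replicates, scored against plate mean and spread of sample wells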;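 also: positive z means more ATP and so rescue of galactose-driven cybrid death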). The settings on record: complex I mutant cybrid cells, 72 h, stronger effect = higher value.
Assay [15] is described as follows: inhibition of endothelial tube formation, primary screen, imaging, VEGF stimulated, CD31 staining, tube area, NPC library (AID 1117340;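 active = compound that reduces growth-factor-driven endothelial tube area in a mixed cell culture, no cutoff stated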). The settings on record: VEGF-stimulated ADSC/ECFC co-culture, at 10 µM, stronger effect = higher value.
The nature of assay [16]: differential killing of epithelial or mesenchymal cells, primary screen, imaging, PC-3E GFP, TEM4-18 mCherry, co-culture (AID 1345086;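 active = compounds killing one labelled cell type while sparing the other, by normalised counts and ratio limits, not self-fluorescent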;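 as to all read-outs here: cells exposed to compound for 72 h before imaging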;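 as to red/green cell ratio (normalised): normalised mesenchymal count divided by normalised epithelial count so high means epithelial killing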). To be noted: imaging cell counts, at 1 µM; for red/green cell ratio (normalised): actives lie on both sides.
The test system of assay [17] is Aerobactin synthetase IucA (Klebsiella pneumoniae hvKP1). The experiment in a line: Biochemical IucA enzyme inhibition primary screen of the Spectrum library (AID 1346200; call rule not given here;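 also: 100% = wells without compound and 0% = wells lacking enzyme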). To be noted: malachite green pyrophosphate, A620, at 8 µM, stronger effect = lower value.
The nature of assay [18]: stimulators of insulin release from INS-1E, primary screen, cell-based, 5 mM glucose, NPC library (AID 1117329;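 active = compound raises insulin release from rat beta cells at 5 mM glucose, no numeric limit stated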). The settings on record: rat INS-1E insulin secretion, at 10 µM, stronger effect = higher value.
The nature of assay [19]: glucagon-like peptide 1 release enhancers, primary assay, NCI-H716 cell line, NPC library (AID 1117341;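 active = compound raises GLP1 secretion from the human gut endocrine cells, with no numeric limit stated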). To be noted: NCI-H716 cells, at 10 µM, stronger effect = higher value.
Setting [20] is: measured here: relative caspase fold change +Dox/-Dox.
The mark [21] stands for this setting: measured here: total cells with miR-34 induction, stronger effect = lower value.
The mark [22] stands for this setting: measured here: total cells without miR-34 induction.
Where [23] appears, read: measured here: epithelial PC-3E GFP cell survival.
The mark [24] stands for this setting: measured here: mesenchymal TEM4-18 mCherry cell survival.

SMILES strings stand for the structures. Values joined by “and” are separate entries in the source; they are usually repeats but may differ in a detail not shown here. Equal entries are not always repeated. Active and inactive are the calls of the source.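 The calls were made as follows, unless noted: active = at least 20% inhibition of 6-phosphogluconate dehydrogenase activity; inactive = the rest.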

Sequence of Mitogen-activated protein kinase 7 (Homo sapiens) (Q13164 whole entry, looked up, the tested form may be a part): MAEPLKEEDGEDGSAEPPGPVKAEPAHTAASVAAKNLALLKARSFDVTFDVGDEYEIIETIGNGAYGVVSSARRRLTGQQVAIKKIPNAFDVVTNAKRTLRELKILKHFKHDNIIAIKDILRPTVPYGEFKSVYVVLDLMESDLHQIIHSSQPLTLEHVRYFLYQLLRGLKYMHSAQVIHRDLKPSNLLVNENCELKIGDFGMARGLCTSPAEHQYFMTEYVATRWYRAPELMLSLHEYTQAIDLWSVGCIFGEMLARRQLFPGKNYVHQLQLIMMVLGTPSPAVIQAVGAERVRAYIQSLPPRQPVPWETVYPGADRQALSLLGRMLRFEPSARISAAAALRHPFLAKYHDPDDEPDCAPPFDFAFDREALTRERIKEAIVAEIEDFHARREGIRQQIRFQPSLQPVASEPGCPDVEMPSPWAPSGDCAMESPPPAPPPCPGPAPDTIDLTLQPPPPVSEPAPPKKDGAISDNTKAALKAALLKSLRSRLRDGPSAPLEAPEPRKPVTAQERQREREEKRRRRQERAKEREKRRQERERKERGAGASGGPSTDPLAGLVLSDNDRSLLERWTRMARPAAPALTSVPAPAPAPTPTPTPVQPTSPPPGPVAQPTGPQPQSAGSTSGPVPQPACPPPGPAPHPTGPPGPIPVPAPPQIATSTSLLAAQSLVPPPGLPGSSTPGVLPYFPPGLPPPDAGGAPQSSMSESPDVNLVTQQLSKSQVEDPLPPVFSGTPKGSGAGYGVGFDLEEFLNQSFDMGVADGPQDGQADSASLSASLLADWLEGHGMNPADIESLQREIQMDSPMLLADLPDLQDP
Sequence of 6-phosphogluconate dehydrogenase, decarboxylating (Homo sapiens) (P52209 whole entry, looked up): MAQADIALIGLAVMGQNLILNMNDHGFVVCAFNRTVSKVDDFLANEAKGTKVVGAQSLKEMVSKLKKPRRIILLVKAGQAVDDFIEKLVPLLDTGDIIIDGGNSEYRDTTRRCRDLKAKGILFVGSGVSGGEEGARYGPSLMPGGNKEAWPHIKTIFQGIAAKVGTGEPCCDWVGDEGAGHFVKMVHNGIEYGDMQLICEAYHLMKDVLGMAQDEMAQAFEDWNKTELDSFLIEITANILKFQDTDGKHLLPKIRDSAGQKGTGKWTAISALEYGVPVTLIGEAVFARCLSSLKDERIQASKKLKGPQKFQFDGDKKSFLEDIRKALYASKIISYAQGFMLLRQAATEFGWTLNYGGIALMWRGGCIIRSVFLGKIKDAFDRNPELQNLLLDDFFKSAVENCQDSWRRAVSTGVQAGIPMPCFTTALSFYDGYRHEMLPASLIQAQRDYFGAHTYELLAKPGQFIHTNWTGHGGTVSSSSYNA
Sequence of NAD(+) hydrolase SARM1 (Homo sapiens) (Q6SZW1 whole entry, looked up, the tested form may be a part): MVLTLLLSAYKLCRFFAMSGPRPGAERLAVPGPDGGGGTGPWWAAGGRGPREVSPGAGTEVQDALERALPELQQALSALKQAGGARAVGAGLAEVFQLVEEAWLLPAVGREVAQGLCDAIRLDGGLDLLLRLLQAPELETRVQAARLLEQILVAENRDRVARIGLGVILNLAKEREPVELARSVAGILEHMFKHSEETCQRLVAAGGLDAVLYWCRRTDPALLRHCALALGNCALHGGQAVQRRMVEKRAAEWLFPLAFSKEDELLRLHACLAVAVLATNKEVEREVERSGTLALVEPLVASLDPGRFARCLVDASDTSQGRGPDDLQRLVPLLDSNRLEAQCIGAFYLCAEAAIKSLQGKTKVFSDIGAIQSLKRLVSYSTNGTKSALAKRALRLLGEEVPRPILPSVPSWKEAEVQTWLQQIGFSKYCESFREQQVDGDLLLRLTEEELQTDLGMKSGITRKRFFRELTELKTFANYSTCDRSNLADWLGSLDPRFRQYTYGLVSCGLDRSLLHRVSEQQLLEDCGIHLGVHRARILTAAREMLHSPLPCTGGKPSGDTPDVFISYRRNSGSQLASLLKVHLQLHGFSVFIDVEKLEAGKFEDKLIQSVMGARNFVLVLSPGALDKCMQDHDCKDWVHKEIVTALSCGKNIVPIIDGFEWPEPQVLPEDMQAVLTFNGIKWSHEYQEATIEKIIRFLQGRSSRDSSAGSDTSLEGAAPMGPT

Turning to `CC(=O)[C@H]1CC[C@H]2[C@@H]3CC[C@H]4C[C@@H](O)CC[C@]4(C)[C@H]3CC[C@]12C`, the inhibition (in general, the change of the read-out against control, counted positive when it falls) in assay [1] is -19.3% (inactive).
With `CNC(=O)Oc1cccc2c1OC(C)(C)O2`, the inhibition in [1] is -4.88% (inactive).
The same measure, in the same setting: to `OC1C[C@H]2CCC[C@@H](C1)N2Cc1ccccc1` (stereo not given in full) belongs 1.32% (inactive); to `O=S1OCC2C(CO1)C1(Cl)C(Cl)=C(Cl)C2(Cl)C1(Cl)Cl` (stereo not given), 5.97% (inactive).
`C=C(C)[C@H]1Cc2c(ccc3c(=O)c4c(oc23)COc2cc(OC)c(OC)cc2-4)O1`: the inhibition in assay [1] was -6.24% (inactive).
For `CC1(C)C(O)CC(O)C2(C)C1CC(O)C1(C)C2CCC2(C)C(c3ccoc3)OC(=O)C3OC321` (stereo not given), the inhibition in [1] is -7.21% (inactive).
With `CO[C@H]1C[C@H](O[C@H]2CC[C@]3(C=O)[C@H]4CC[C@]5(C)[C@@H](C6=CC(=O)OC6)CC[C@]5(O)[C@@H]4CC[C@]3(O)C2)O[C@H](C)[C@H]1O`, in assay [1], the inhibition was -5.2% (inactive).
The same measure, in the same setting: the result for `Cc1c(O)c(C(=O)CC(C)C)c2oc3c(C(=O)CC(C)C)c(O)c(C)c(O)c3c2c1O` reads 0.288% (inactive).
Consider `CN1C[C@H](CNC(=O)OCc2ccccc2)C[C@@H]2c3cccc4c3c(cn4C)C[C@H]21`, for which the survival in assay [2] is 2.67 (inactive). Further, the parasite load remaining in [3] is 77.5% (inactive) and 64.4% (inactive). The viability – broadly, a read-out of living cells in per cent, often relative to untreated cells – in assay [3] was 74.4% and 69.2%. For the same molecule, the nuclear beta-catenin stimulation in assay [4] (at 10 µM) was 53.7% (active); in assay [4] (stimulation, at 2 µM) it was 5.7%. Also, in assay [5], the viability decrease is 93.3% (active). In addition, the inhibition of viability in assay [6] is 94% (active). Also, the viability decrease (inhibition) was 101% (active) in [7] and 92.2% (active) in assay [8]. In addition, the inhibition in assay [1] was -7.03% (inactive). In addition, the remaining activity – broadly, the signal under treatment as a percentage of the control signal – in assay [9] is 130% (inactive). Also, the fold change in assay [10] (stronger effect = lower value) was 0.705 (inactive) and 0.866 (inactive) and 0.969 (inactive); in [10] (setting [20]) it was 1.05 and 1.44 and 0.756. Besides, the cell count in assay [10] (setting [21]) is 1820 and 6760 and 7430; in assay [10] (setting [22]), 2580 and 7810 and 7670. Further, the z-score in assay [11] (MELAS cybrid survival, CellTiter-Glo 48 h, stronger effect = higher value) is 0.443 (inactive); in assay [11] (Rieske KO mouse fibroblast survival, CellTiter-Glo 72 h) it was 0.114; in assay [14], -1.27 (inactive) and -0.62 (inactive). Moreover, the remaining NAD in [12] is 10 nM (inactive). Moreover, the luciferase signal in [13] was 40 AU (inactive).
For `CCC(C)C(=O)c1c(O)c(C)c2oc3c(C)c(O)c(C(=O)C(C)CC)c(O)c3c2c1O` (stereo not given), the inhibition in assay [1] is 4.14% (inactive).
Take `CN(C)C(=S)SSC(=S)N(C)C`: the parasite load remaining in [3] was 69.7% (inactive) and -0.72% (inactive). Moreover, the viability in assay [3] was 84.1% and 106%. Further, the nuclear beta-catenin stimulation was 68.4% (active) in [4] (at 10 µM) and 48.7% in [4] (stimulation, at 2 µM). Also, the viability decrease in assay [5] is 65% (active). Moreover, the tube area decrease in [15] was 39.3% (inactive). In addition, in assay [6], the inhibition of viability is 16.3% (inactive). Further, the viability decrease (inhibition) in [7] is 62.7% (active); in assay [8] it was 59.7% (active). Also, the inhibition in assay [1] was -10.3% (inactive). For the same molecule, the red/green cell ratio (normalised) in [16] is 1.29 (inactive). Also, the normalised cell number worked out at 0.66 in assay [16] (setting [23]) and 0.85 in assay [16] (setting [24]). For the same molecule, in [17], the activity remaining is 97.7% (inactive). For the same molecule, the fold change in assay [10] (stronger effect = lower value) is 0.701 (inactive); in [10] (setting [20]) it was 4.9. For the same molecule, the figures for the cell count in assay [10] (setting [21]) and in [10] (setting [22]) were 7410 and 10600, respectively. Also, the remaining NAD in [12] is 48 nM (active). In addition, in [13], the luciferase signal is 64 AU (inactive).
Take `COc1cccc2c1C(=O)c1c(O)c3c(c(O)c1C2=O)C[C@@](O)(C(=O)CO)CC3OC1CC(N2CCOC(OC)C2)C(O)C(C)O1` (stereo not given in full): the nuclear beta-catenin stimulation in assay [4] (at 10 µM) was 13.6% (active); in assay [4] (stimulation, at 2 µM), 47.6%. Further, the insulin secretion stimulation in assay [18] is 1.1% (inactive). Moreover, the GLP1 secretion stimulation in assay [19] was 7.5% (inactive).
Consider `COC(=O)C(Cl)C(=O)OC`, for which the nuclear beta-catenin stimulation is 0.3% (inactive) in assay [4] (at 10 µM) and 6.8% in assay [4] (stimulation, at 2 µM). The viability decrease in assay [5] was 51.9% (active). The inhibition of viability in [6] is 37.3% (inactive). The values for the viability decrease (inhibition) in assay [7] and in assay [8] were -7.9% (inactive) and 3.4% (inactive), respectively.
Consider `COP(=S)(OC)Oc1ccc(Sc2ccc(OP(=S)(OC)OC)cc2)cc1`, for which the parasite load remaining in assay [3] was 25% (inactive). In assay [3], the viability worked out at 137%. For the same molecule, the nuclear beta-catenin stimulation is 5.7% (inactive) in assay [4] (at 10 µM) and -0.8% in [4] (stimulation, at 2 µM). The insulin secretion stimulation in assay [18] is 0.05% (inactive). Further, the GLP1 secretion stimulation in [19] is -8.7% (inactive). Also, the inhibition in [1] is -4.06% (inactive). Also, the red/green cell ratio (normalised) in [16] is 0.91 (inactive). For the same molecule, the normalised cell number in assay [16] (setting [23]) came out at 1.08; in [16] (setting [24]), 0.98. Moreover, in [17], the activity remaining is 118% (inactive). Moreover, the fold change in [10] (stronger effect = lower value) is 0.838 (inactive); in [10] (setting [20]) it was 1.68. Moreover, the cell count in [10] (setting [21]) was 9320; in assay [10] (setting [22]), 11100. Further, in [13], the luciferase signal was 80 AU (inactive).

Values taken from PubChem BioAssay.
